# FMDV inh: blocks foot and mouth disease virus; AID 1159524; hit rate 1.2% among 410,000; FMDV antiviral cell-based qHTS; Potency, µM (doses to about 57.9 µM), without a hit: top-dose activity change, negative = inhibition, hits mostly inhibitors; calls by dose curve; tested in HEK293T cells; also: read-out not given here; potency is read from the fitted curve at half-maximal effect; nearly all actives have a fitted effect of over 45% in size
# HCMV antiviral: blocks human cytomegalovirus replication | AID 1259415 | HFF cells, HCMV-luciferase reporter, 72 h; hits give low values | hit rate 4.5% among 410,000 | activity change, negative = inhibition, % at 57.5 µM; in the data active = activity change below about -60%; inconclusive = no clear call, values can overlap the other calls; inactive = above about -39%
#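 Compounds were evaluated in HFFs infected with an HCMV luciferase reporter virus (MOI 1 PFU/cell). Luciferase in lysates collected 72 h post infection served as the replication measure.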
# Vaccinia mCherry: inhibitors of vaccinia virus infection (mCherry reporter signal). Vaccinia virus mCherry reporter infection, fluorescence. hit rate 0.63% among 310,000. Potency, µM (series often up to 36.5 µM), for inactives: at the highest dose activity change, negative = inhibition, hits mostly inhibitors; calls by dose curve; tested in A549 cells; also: potency is read from the fitted curve at half-maximal effect; nearly all actives have a fitted effect of over 35% in size
# HCV inhibitor: blocks hepatitis C virus | Huh7.5.1 HCVcc-Cre infection, luciferase reporter, 44 h | Potency, µM (titrated, usually from 41.8 µM), inactives show at the top dose activity change, negative = inhibition, hits mostly inhibitors | hit rate 3.4% among 340,000 | AID 651820; active = well fitted inhibition curve with a large enough effect; inconclusive = small, poorly fitted or top-dose-only effect, or another doubt; inactive = no such curve, though single readings can be large or run the other way; also: potency is read from the fitted curve at half-maximal effect
#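 Antiviral activity was scored by luciferase reporter output from cells infected with HCVcc-Cre (~0.5 moi) in presence of compound, 44 h infection period, cells seeded 1,000/well 4 h prior.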
# VACV Venus inh: inhibitors of vaccinia virus (Venus reporter); Vaccinia virus Venus reporter expression, fluorescence; Potency, µM (titrated, usually from 36.5 µM), inactives show at the highest dose activity change, negative = inhibition, most hits filed as inhibitors; hit rate 0.46% among 330,000; calls by dose curve; tested in A549 cells; also: potency is read from the fitted curve at half-maximal effect; nearly all actives have a fitted effect of over 30% in size
# An asterisk follows results filed as active; i = inactive; ? = inconclusive; / = not tested or not shown; + = active, no number; [ ] = remark or other dose. This is a sample that favours compounds with a hit; in the whole collection about 7.3% have one here. % is scaled to controls: 0 for no effect and ±100 for the full control effect.
SMILES,FMDV inh,HCMV antiviral,Vaccinia mCherry,HCV inhibitor,VACV Venus inh
COC(=O)c1ccccc1-c1c2ccc(=N)cc-2oc2cc(N)ccc12,0%,-97*,167%,?,/
COc1cccc(OCC(O)CN2CCC(CN3C(=O)c4cccc5cccc(c45)C3=O)CC2)c1 (stereo unspecified),?,-65*,-23%,?,-23%
COCCn1c(=O)[nH]c2cc(C(=O)NCCCN3CCN(c4ccc(F)cc4)CC3)ccc2c1=O,?,5,/,10µM*,/
Cn1c(=O)n(C)c2cc(CNCc3ccccc3Cl)ccc21,-2%,11,-10%,/,-8%
CCOc1ccc(CCNC(=O)c2cnc3sc(N4CCCC4)nn3c2=O)cc1,28µM*,-24,?,/,?
COc1ccccc1-c1ccnc(-n2ncc(C(=O)NCc3cccc(C)n3)c2C)n1,-8%,/,-12%,/,6%
Cc1ccccc1NC(=O)CN(c1ccc(Cl)cc1Cl)S(=O)(=O)c1ccccc1,2%,-11,-12%,/,-16%
Oc1ccccc1Nc1nc(NCC2CCCO2)c2ccccc2n1 (stereo unspecified),?,-12,/,?,/
N#CC(C(=O)OC1CCCCC1)c1nc2ccccc2nc1N1CCOCC1 (stereo unspecified),0%,-78*,-6%,19%,3%
CC1(C)[C@H]2CC=C(CN3CCC(N4CCC(C(=O)N5CCCC5)CC4)CC3)[C@@H]1C2,-16%,-34,?,32µM*,-16%
Cc1ccc(C)c(NC(=O)c2ccc(CN3CC(=O)N4CCCCC4C3=O)cc2)c1 (stereo unspecified),-14%,?,-9%,/,-8%
NS(=O)(=O)c1ccc(CCNCc2ccccc2OCc2ccc(Cl)cc2)cc1,-25%,-16,-12%,13µM*,-14%
COc1ccc(NS(=O)(=O)c2ccc(C(=O)N3CCN(Cc4ccccc4)CC3)cc2)cc1,?,-31,-22%,11µM*,-26%
COc1ccc(S(=O)(=O)NCc2cccnc2)c2ccccc12,48%,-2,i,2%,-4%
CCOC(=O)C1=C[C@@]2(CC)CCCN3CCc4c(n1c1ccccc41)C32 (stereo partly specified),2%,/,-13%,/,?
O=C(Nc1ccc2c3c(cccc13)CC2)c1cccc([N+](=O)[O-])c1,-16%,-61*,-18%,-10%,-6%
O=C(Cc1ccccc1)N/N=C/c1ccccn1,/,-84*,-3%,18%,-18%
CCN(CC)CCn1c(=N)n(CC(O)c2ccco2)c2ccccc21 (stereo unspecified),1%,-32,-3%,-23%,-15%
CC(C)Cn1c(=O)c2sccc2n2c(CCCC(=O)NCCc3ccc(Cl)cc3)nnc12,20%,?,-9%,/,-6%
Cc1ccc(NS(=O)(=O)c2ccc3c(c2)CC(C)N3C(=O)C2CCC2)cc1Cl (stereo unspecified),12%,-76*,-31%,/,-21%
COc1ccc2c(c1)-c1nc(-n3ncc(C(=O)NC[C@@H]4CCCN5CCCC[C@H]45)c3C)ncc1CC2,-9%,/,13µM*,/,?
COc1ccc(C(NC(=O)c2ccc(-c3ccccc3)cc2)c2ccccc2)cc1 (stereo unspecified),2%,-66*,-13%,25%,-2%
Cc1ccc(CNC(=O)CSc2ccc(-c3ccccn3)nn2)cc1,20%,3,7.1µM*,-5%,?
O=[N+]([O-])c1cc(S(=O)(=O)C(F)(F)F)ccc1Sc1nc2ccccc2[nH]1,?,-103*,-28%,?,-12%
CN1C(=O)C(=Cc2sc(=O)n(-c3ccccc3)c2N(C)C)C(=O)N(C)C1=O,16µM*,-60*,-7%,?,27%
SMILES,FMDV inh,HCMV antiviral,Vaccinia mCherry,HCV inhibitor,VACV Venus inh
O=C(/C=C/c1ccccc1)Nc1ccc(CN2CCOCC2)cc1,33%,-27,/,2%,/
CCOC(=O)N1C(=O)C[C@H](C(=O)N2CCOCC2)[C@H]1c1ccc(OC)cc1,/,-14,/,/,/
Cc1ccc(Cl)cc1Nc1nc(-c2sc(NC(=O)C(C)(C)C)nc2C)cs1,-22%,-73*,?,2%,-13%
CCC1CN(CCC(=O)N2CCN(c3ncccn3)CC2)Cc2cc(OC)ccc2O1 (stereo unspecified),-19%,/,-15%,/,0%
COc1ccc(N2CCN(S(=O)(=O)c3ccc(OC)c(-c4noc(C)n4)c3)CC2)cc1,8%,-18,-1%,/,-9%
CCn1c(SC(C)C(=O)NCc2ccco2)nnc1-c1ccccc1 (stereo unspecified),/,/,-16%,/,-9%
Cc1ccc(C)c(NS(=O)(=O)c2cc(C(=O)N3CCc4ccccc4C3)ccc2Cl)c1,-16%,-27,-6%,?,-16%
CC1=NN(c2ccc(C)cc2)C(=O)/C1=C\C=C\c1ccccc1,28µM*,-81*,-22%,8%,0%
CCOC(=O)c1c(NC(=O)Cn2nnc3ccccc32)sc2c1CCC(C)C2 (stereo unspecified),-25%,-31,/,1.6µM*,?
Cc1ccc(S(=O)(=O)N2[C@H](c3ccc(Cl)cc3)CC(=O)[C@@H]3CN(S(=O)(=O)c4ccccc4C)[C@H](c4ccc(Cl)cc4)C[C@@H]32)cc1,-25%,-89*,9%,/,-13%
O=C1CC(/C=C/c2ccncc2)=Nc2ccccc2N1,1%,-99*,?,?,-4%
COc1ccccc1N1CCN(C(=O)CCCn2c(=S)[nH]c3ccccc3c2=O)CC1,25µM*,-15,?,/,?
COc1cccc(C(=O)NCC(c2ccc(N(C)C)cc2)N2CCc3ccccc32)c1 (stereo unspecified),-16%,-68*,-5%,/,0%
COC(=O)C(c1ccc(Br)cc1)(c1cn(C)c2ccccc12)C(Nc1ccccc1)c1ccccc1 (stereo unspecified),/,-79*,/,/,/
CSc1ccc(C(=O)C2CCCN(Cc3cccn3-c3cccnc3)C2)cc1 (stereo unspecified),?,-31,-28%,14µM*,-21%
COc1ccc(NC(=O)N(Cc2ccco2)C2CCN(C(C)=O)CC2)c(OC)c1,-2%,-5,-13%,/,-16%
Fc1ccc(Nc2nc3nonc3nc2Nc2cccc(C(F)(F)F)c2)cc1,?,-101*,?,/,?
Cc1ccc2c(c1)CN(CCNC(=O)c1n[nH]c3c1CCCC3)CC(C)O2 (stereo unspecified),3%,/,-10%,/,-6%
CC(=S)/C=C1\Sc2ccccc2N1C,/,-23,i,2%,4%
Cc1cccc2c(SCC(N)=O)nc(-c3ccccc3)nc12,-2%,-32,/,7.1µM*,/
c1ccc(-c2csc3ncnc(N4CCOCC4)c23)cc1,-23%,-38,i,-4%,-9%
CCOc1ccc2nc3sc(C(=O)N4CCN(C)CC4)c(N)c3cc2c1,4%,?,/,11µM*,/
FC(F)(F)c1cccc(NC(=S)NCc2ccc(Cl)cc2)c1,-27%,-90*,-8%,?,?
O=C(O)CC(NC(=O)C1c2ccccc2Oc2ccccc21)c1ccc(Cl)cc1 (stereo unspecified),-17%,-88*,/,11%,/

# Source: PubChem BioAssay (National Center for Advancing Translational Sciences (NCATS))
